Where “and” joins values, the source holds several entries; their conditions need not be identical. Identical values can stand only once. The whole screen tested about 16,000 compounds, of which about 5,700 (36%) were called active. Another 24% or so got no clear call; they are omitted. The call rests on the fitted dose curve; in most records, active means well fitted curve in the direction sought with a large enough effect; inconclusive means small, poorly fitted or top-dose-only effect, or effect the other way; inactive means no such curve, though single readings can be large or run the other way. Some of the results follow.
The molecules below were run against Cytochrome P450 1A2 (Homo sapiens) (UniProt P05177) (assay: Cytochrome panel assay with activity outcomes). Details: recombinant CYP, pro-luciferin dealkylation, luminescence, p450-cyp1a2; series mostly up to 57.1 µM; activity, negative = inhibition: at the top concentration.
Cytochrome P450 1A2 (Homo sapiens), sequence (P05177 whole entry, looked up): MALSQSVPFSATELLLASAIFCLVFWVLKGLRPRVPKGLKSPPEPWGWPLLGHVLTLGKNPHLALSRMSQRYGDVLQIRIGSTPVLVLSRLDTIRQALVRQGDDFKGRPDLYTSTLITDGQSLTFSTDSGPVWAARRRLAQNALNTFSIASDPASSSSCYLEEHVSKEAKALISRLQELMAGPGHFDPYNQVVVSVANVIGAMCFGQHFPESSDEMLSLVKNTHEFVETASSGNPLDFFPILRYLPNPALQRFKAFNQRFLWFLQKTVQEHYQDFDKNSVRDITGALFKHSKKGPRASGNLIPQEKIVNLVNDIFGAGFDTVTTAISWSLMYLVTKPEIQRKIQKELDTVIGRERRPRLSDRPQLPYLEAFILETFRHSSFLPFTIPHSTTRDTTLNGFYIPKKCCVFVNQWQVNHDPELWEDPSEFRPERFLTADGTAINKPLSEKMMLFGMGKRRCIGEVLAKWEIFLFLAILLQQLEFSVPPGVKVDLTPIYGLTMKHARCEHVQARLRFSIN
On the % scale 0 is the no-effect control and ±100 the full control effect.

Row | Structure (SMILES) | activity, negative = inhibition | AC50
1 | COc1ccc(C(=O)N2CCCCC2)cc1S(=O)(=O)Nc1ccccc1 | – | inactive
2 | CCOc1ccc(Cl)cc1CNCCNCCO | – | 15.8 µM (active)
3 | CNc1nc(-c2cccnc2)nc2ccccc12 | – | 0.1 µM (active)
4 | COc1ccccc1Nc1nc(-c2sc(NC(=O)c3ccc([N+](=O)[O-])cc3)nc2C)cs1 | -20.4% (inactive) | –
5 | Cc1c(NC(=O)Nc2c(Cl)cccc2Cl)c(=O)n(-c2ccccc2)n1C | -6.85% [at 11.4 µM] (inactive) | –
6 | CC(=O)OC[C@@H]1O[C@H](C/C=N\OCC[C@H]2C=C[C@H](OC(C)=O)[C@@H](COC(C)=O)O2)C=C[C@@H]1OC(C)=O | -12.9% [at 11.4 µM] (inactive) | –
7 | COc1ccc2[nH]c3c(c2c1)CN(C)CC3 | – | 12.6 µM (active)
8 | COc1ccc2c(Cl)cc(NC(=S)Nc3ccccc3)nc2c1 | – | 0.398 µM (active)
9 | CSc1nc(C)c2c(n1)N(c1ccc(C(F)(F)F)cc1)CC2 | – | 0.316 µM (active)
10 | O=C1[C@H]2[C@H]3[C@H](O)[C@H](O)C/C(=N/OC[C@@H](O)COCc4ccco4)[C@@H]3CC[C@@H]2C(=O)N1C[C@@H]1CCCO1 | 6.9% [at 11.4 µM] (inactive) | –
11 | COC(=O)c1ccc(C(NC(=O)c2ccccc2)[C@]2(C)C[C@H]2C2CCCCC2)cc1 (stereo not given in full) | -1.81% (inactive) | –
12 | Cc1cccc(CSc2cccc3cccnc23)c1 | – | 2 µM (active)
13 | O=C(N/N=C/C=C/c1ccc([N+](=O)[O-])cc1)c1cccs1 | -16.7% (inactive) | –
14 | COC(=O)C/C=C\[C@@H](C)[C@@H](/C=N\OC[C@@H](O)COCc1ccco1)OC | -1.53% [at 11.4 µM] (inactive) | –
15 | O=C(Cn1cnc2ccccc2c1=O)NCCC(=O)Nc1ccc2c(c1)OCCO2 | -28.5% (inactive) | –
16 | c1cncc(-c2nc(N3CCNCC3)c3ccccc3n2)c1 | – | 2.51 µM (active)
17 | O=C(CN1CCN(S(=O)(=O)c2ccccc2)CC1)NC(=O)NCc1ccccc1 | -22.6% (inactive) | –
18 | O=C(COC(=O)c1cccnc1Cl)c1ccccc1 | – | 11.2 µM (active)
19 | CCCN(CCC)CCc1cccc2c1CC(=O)N2 | -4.15% (inactive) | –
20 | O=C(O)c1cc2ccccc2c(S(=O)(=O)O)c1O | 6.64% [at 11.4 µM] (inactive) | –
21 | O=C(Nc1cnc2ccccc2c1)c1cccc(-n2cnnn2)c1 | – | 12.6 µM (active)
22 | Cc1ccc(Nc2nc(Cl)nc(N(C)C#N)n2)cc1 | – | 3.55 µM (active)
23 | Cc1sc2c(c1C)c(=O)n(-c1ccccc1)c1nnc(C)n21 | -26.4% (inactive) | –
24 | Clc1ccccc1-c1nc(NCCN2CCOCC2)c2ccccc2n1 | – | 12.6 µM (active)

Row | Structure (SMILES) | activity, negative = inhibition | AC50
25 | CN(C)Cc1ccccc1-c1ccc2ncnc(N(C)C)c2c1 | – | 12.6 µM (active)
26 | CN(CC(=O)N1CCN(c2ccccc2)CC1)S(=O)(=O)c1cnc[nH]1 | -17.9% (inactive) | –
27 | O=c1c(-c2ccccc2)nc2cncnc2n1C1CC1 | – | 2 µM (active)
28 | C/C(=N\O)c1ccc2[nH]ccc2c1 | – | 4.47 µM (active)
29 | Nc1nc2n[nH]nc2c(=O)[nH]1 | -3.44% [at 25.6 µM] (inactive) | –
30 | CCCOc1ccc(-c2nc(N)n[nH]2)cc1 | – | 15.8 µM (active)
31 | COc1ncc2nc(-c3cccs3)c(=O)n(CCc3ccccc3)c2n1 | – | 1.26 µM (active)
32 | COc1ccc2[nH]cc(CCNc3ccnc(-c4ccc5c(c4)OCO5)n3)c2c1 | – | 0.631 µM (active)
33 | COc1ccc(NC(=O)/C(=C\c2cc(OC)c(OC)cc2[N+](=O)[O-])NC(=O)c2ccccc2)cc1 | 9.17% (inactive) | –
34 | COC(=O)c1c(NC(=O)Cn2cc([N+](=O)[O-])cn2)sc2c1CCC2 | – | 1.26 µM (active)
35 | Cc1cccc(C)c1NC(=O)C(c1ccc(Cl)cc1Cl)N1CCCCC1 (stereo not given) | -22.8% (inactive) | –
36 | CCOc1ccc(CNC(=O)C2CC(=O)N(C3CCCC3)C2)cc1OC (stereo not given) | -12.7% (inactive) | –
37 | COc1ccc(C(=O)N2CCC3(CCN(Cc4ccncc4)CC3)CC2)cc1 | -15.5% (inactive) | –
38 | COc1ccc(OC(=O)c2ccncc2)cc1 | – | 6.31 µM (active)
39 | c1ccc2cc(-c3cc(-c4cc(-c5ccc6ccccc6c5)on4)no3)ccc2c1 | – | 1.58 µM (active)
40 | Cc1ccccc1-c1nc(N(C)C)c2ccccc2n1 | – | 0.631 µM (active)
41 | COc1cc(-c2nnc(SCC3(c4ccccc4)OCCO3)o2)cc(OC)c1OC | – | 12.6 µM (active)
42 | Nc1cccc2cc(S(=O)(=O)Nc3ccc(C(=O)O)cc3)ccc12 | 2.54% [at 11.4 µM] (inactive) | –
43 | CO[C@@H]1/C=C\CC(=O)N[C@@H](C)C(=O)OC[C@@H](OC)[C@H](C)CCCC(=O)OC[C@H]1C | 0.281% [at 11.4 µM] (inactive) | –
44 | Cc1nnc(N(C)C(=O)c2ccccn2)s1 | -21.3% (inactive) | –
45 | CC(=O)OC[C@@H]1O[C@@H](O/N=C2/C[C@@H](O)[C@@H](O)[C@@H]3[C@@H]4C(=O)N(Cc5ccccc5)C(=O)[C@H]4CC[C@H]23)[C@H](OC(C)=O)[C@H](OC(C)=O)[C@@H]1OC(C)=O | -1.74% [at 11.4 µM] (inactive) | –
46 | COc1ccc(OCCn2c(C)c(/C=N/n3cnnc3)c3ccccc32)cc1 | – | 0.398 µM (active)
47 | Oc1cc(CN2COc3ccccc32)c(O)cc1CNC1CCCCC1 | -14.2% [at 11.4 µM] (inactive) | –
48 | O=C(NCCCN1CCc2ccccc2C1)C1CCN(S(=O)(=O)N2CCCC2)CC1 | 3.7% (inactive) | –

Row | Structure (SMILES) | activity, negative = inhibition | AC50
49 | Cc1sc2nc(C3CC3)nc(SCC(=O)N3CC(=O)Nc4ccccc43)c2c1C | – | 6.31 µM (active)
50 | Cn1cccc1C(=O)N1CCC2(CC1)CN(C(=O)Nc1ccccc1)C2 | – | inactive
51 | Cc1ccc(NCC(=O)N/N=C\c2ccc([N+](=O)[O-])o2)cc1 | – | 1.41 µM (active)
52 | COc1ccc(O[C@H]2C=C[C@@H](c3ccccc3)O[C@H]2CO/N=C(/C)CCC(=O)OC[C@@H]2O[C@H](c3ccccc3)C=C[C@@H]2Oc2ccc(OC)cc2)cc1 | -1.91% [at 11.4 µM] (inactive) | –
53 | COc1ccccc1CN1CC2(CCN(C(=O)c3cnccn3)CC2)C1 | 13.8% (inactive) | –
54 | CC(C)=NO[C@@H](C)c1cn([C@H](CO)Cc2ccccc2)nn1 | -7.23% [at 11.4 µM] (inactive) and -1.97% [at 11.4 µM] (inactive) | –
55 | CO[C@@H]1/C=C\O[C@@]2(C)Oc3c(C)c(O)c4c(c3C2=O)C(=N[C@H]2CC[C@H](O)O[C@@H]2C)C=C(NC(=O)/C(C)=C\C(=O)[C@@H]2C[C@@H]2[C@@H](O)[C@H](C)[C@@H](O)[C@H](C)[C@H](OC(C)=O)[C@@H]1C)C4=O | -9.54% [at 11.4 µM] (inactive) | –
56 | COc1cccc(C2=NOC(C(=O)Nc3cccnc3)C2)c1 (stereo not given) | – | 10 µM (active)
57 | CCCCC(=O)Nc1nnc(SCC(=O)NC2CCCC2)s1 | -12.6% (inactive) | –
58 | COC(=O)C/C=C\[C@@H](C)[C@@H](/C=N\OC[C@@H](C)[C@H](OCc1ccccc1)C(C)C)OC | -0.613% [at 11.4 µM] (inactive) | –
59 | Cc1cc(OC(=O)c2ccc(Cl)cc2)cc(=O)n1C | – | 25.1 µM (active)
60 | CCOc1ccc(CCNC(=O)CCCN2C(=O)c3ccccc3C2=O)cc1OCC | -7.98% (inactive) | –
61 | NC(=O)C1CCN(C(=O)CN2C(=O)c3ccccc3S2(=O)=O)CC1 | 1.85% (inactive) | –
62 | Cc1nc(SC2CC(=O)N(c3ccc([N+](=O)[O-])cc3)C2=O)nc2c1CCCC2 (stereo not given) | 22.7% (inactive) | –
63 | COC(=O)c1ccc(Oc2nc(N(C)C)nc(N3CCOCC3)n2)cc1 | – | 3.55 µM (active)
64 | COc1ccc2c(c1[N+](=O)[O-])CCC/C2=N/OC(=O)c1ccccc1SC | – | 0.794 µM (active)
65 | Nc1ccc(C(=O)NCC(=O)O)cc1 | -6.23% [at 25.6 µM] (inactive) | –
66 | C[C@@H](N1CCOCC1)[C@@](O)(c1ccccc1)c1ccccn1 | -2.48% [at 2.29 µM] (inactive) | –
67 | Cc1ccc(S(=O)(=O)/N=C2/NC(=O)/C(=C/c3cccnc3)S2)cc1 | -6.98% (inactive) | –
68 | CC(=O)c1c(C(C)=O)c(C)n(NC(=O)c2ccccc2Cl)c1C | -23.6% (inactive) | –
69 | Cc1nc(-c2cccnc2)sc1C(N)=O | – | 14.1 µM (active)
70 | Nc1nc(N)c(CCCCc2ccccc2)c(N)n1 | -0.16% [at 2.29 µM] (inactive) | –
71 | CC(C)=CCC/C(C)=C/CO/N=C1/C[C@@H](O)[C@@H](O)[C@@H]2[C@H]3C(=O)N(c4ccc(F)cc4F)C(=O)[C@@H]3CC[C@@H]12 | 8.54% [at 11.4 µM] (inactive) | –
72 | Cc1ccc(S(=O)(=O)Nc2nc3ccccc3nc2N2CCc3ccccc3C2)cc1 | – | 22.4 µM (active)

Row | Structure (SMILES) | activity, negative = inhibition | AC50
73 | O=S(=O)(c1ccccc1)N1CN2CN(C1)CN(S(=O)(=O)c1ccccc1)C2 | -14.9% [at 11.4 µM] (inactive) | –
74 | O=C1C=C(Nc2nc(C(=O)O)cc(=O)[nH]2)c2ccccc2C1=O | -15.8% [at 2.29 µM] (inactive) | –
75 | CCOc1cc(NC(=O)c2cccs2)c(OCC)cc1NC(=O)c1ccco1 | -27% (inactive) | –
76 | CNc1oc(-c2ccc(Cl)cc2)nc1C#N | – | 1.78 µM (active)
77 | Cc1nnc(SCC(=O)N2CC(=O)Nc3ccccc32)n1Cc1ccccc1 | 2.82% (inactive) | –
78 | COCC(C)NCc1cccc(C)c1 (stereo not given) | -15.4% (inactive) | –
79 | CC1CSc2nc3sc4c(c3c(=O)n21)CCCC4 (stereo not given) | – | 3.55 µM (active)
80 | CN(Cc1ccco1)c1ncnc2ccc(-c3ccccc3Cl)cc12 | – | 2 µM (active)
81 | COCCCNC(=O)C1C2C=CC3(CN(Cc4ccc(C)cc4)C(=O)C13)O2 (stereo not given) | -1.32% (inactive) | –
82 | Cc1ccccc1/C=C\C1=NCCN1 | – | 6.31 µM (active)
83 | Cc1ccc(SCc2ccc(C(=O)Nc3cc([N+](=O)[O-])ccc3C)cc2)cc1 | -14.8% (inactive) | –
84 | COc1ccc(NC(=O)N2CCCC3(CCN(C(=O)c4csnn4)CC3)C2)cc1 | -11.7% (inactive) | –
85 | COc1ccccc1-c1cncnc1NCc1ccccc1 | – | 12.6 µM (active)
86 | Cc1ccccc1Cn1cnc2c(cnn2C(C)(C)C)c1=O | -22.5% (inactive) | –
87 | Cc1ccc(-c2ccc(=O)n(CC(=O)NCCN(C)C)n2)cc1 | -2.76% (inactive) | –
88 | Cn1ncc2c(Cl)ncnc21 | -5.24% [at 11.4 µM] (inactive) | –
89 | N#CC(=C1CCCC1)c1nc(-c2ccccc2)cs1 | – | 0.631 µM (active)
90 | O=C(Nc1cccc(F)c1)N1CC2(CCN(S(=O)(=O)c3ccccc3)CC2)C1 | -28.7% (inactive) | –
91 | CC[C@@]12CCCN3CCc4c(n(c5ccccc45)C(=O)C1)[C@H]32 | -9.85% [at 2.29 µM] (inactive) | –
92 | Cc1cc(=O)oc(C)c1C(=O)NCc1ccccn1 | – | 12.6 µM (active)
93 | CN1C(C(=O)Nc2ccccn2)=C(O)c2sccc2S1(=O)=O | – | inactive
94 | COc1ccc(/C=N/NC(=O)c2cccc([N+](=O)[O-])c2)cc1OS(=O)(=O)c1ccc(C)cc1 | -9.99% (inactive) | –
95 | CN(C)c1ccccc1CN1CCCN(Cc2ccccc2N(C)C)C1c1ccncc1 | 3.06% [at 11.4 µM] (inactive) | –

— PubChem BioAssay AID1851 (National Center for Advancing Translational Sciences (NCATS), 2009)
